This is a sample that favours compounds with a hit; in the whole collection about 12% have one here.
Lmaj promast – inhibitors of Leishmania major promastigote growth; Leishmania major promastigotes, resazurin fluorescence viability; inhibition, % at 10 µM; actives 9% (n = 200,000); AID 1063; in the data active = inhibition above about 50%;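 also: promastigotes grown with compound for 44 hours at 28 °C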
CHOP inhibitor – blocks CHOP induction under ER stress; actives 3.8% (n = 220,000); AID 2732; CHO-K1 CHOP-promoter luciferase, tunicamycin-induced, 15-18 h; inhibition, % at 10 µM;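 active = compounds that reduced the stress-induced luciferase reporter signal by more than about 70% of percent inhibition, limit read from the data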
Arbovirus inh – antivirals against arbovirus infection | actives 0.37% (n = 200,000) | inhibition, % at 10 µM | arbovirus infection cell-based antiviral screen; in the data active = inhibition above about 30%
WT yeast gro inh – growth inhibition of WT yeast, mitochondrial fusion screen. inhibition, % at 10 µM. actives 2.1% (n = 190,000). mitochondrial fusion phenotypic screen, WT strain; in the data active = inhibition above about 58%; tested in S. cerevisiae
Of the large screens only hits and unclear results are named; the others gave an inactive call.

Cc1ccc(SCC2(O)CCN(C(=O)c3ccc(Cl)cc3)CC2)cc1	CHOP inhibitor 82
CCOC(=O)C1C(=O)OC(C)(C)C1C(CC)C(=O)c1c(C)cc(C)cc1C (centres undefined)	none (no result: Lmaj promast, Arbovirus inh, WT yeast gro inh)
CCn1nnnc1SCC(=O)Nc1nc(-c2cccs2)cs1	Lmaj promast 55
C/C(=N\NC(=O)CCCNc1ccc(C)cc1)c1ccccn1	Lmaj promast 98.2
O=c1cc(CN2CCC(Cc3ccccc3)CC2)nc2sccn12	Lmaj promast 88
CCCn1c2c(c(O)c(C(=O)Nc3nc4ccccc4s3)c1=O)CCCC2	Arbovirus inh 43
COCCN(C(=O)CSc1nncn1-c1ccccc1)c1c(N)n(Cc2ccccc2)c(=O)[nH]c1=O	Lmaj promast 53.5
Oc1ccc(C[C@@H]2CNC(=S)N2CCc2cc(C(F)(F)F)cc(C(F)(F)F)c2)cc1	CHOP inhibitor 80 (no result: Lmaj promast, Arbovirus inh, WT yeast gro inh)
Cc1nnc(SCC(=O)NC2CCCCC2C)s1 (centres undefined)	none
CCOC(=O)c1sc2nc(C)nc(NCCc3ccccn3)c2c1C	none
COc1ccc(/C=C/C(=O)NC(=S)Nc2cc([N+](=O)[O-])ccc2O)cc1OC	none
COC(=O)CCn1c(C)cc(C(=O)COc2ccccc2C(N)=O)c1C	none
O=C(Nc1ccccn1)C(NS(=O)(=O)c1cccc2nsnc12)c1ccccc1 (centres undefined)	none
CC(C)Cc1cc(C(=O)Nc2cccnc2)no1	none
CC(=O)Nc1ccc(C(=O)OCc2ccc(Cl)c(Cl)c2)cc1	Lmaj promast 62
CCNC(=S)N/N=C/c1cn(Cc2ccc(F)cc2)c2ccccc12	none
O=C(CSc1nnc(NC(=O)c2ccc3c(c2)OCO3)s1)NCc1ccco1	none
C=C(C)c1cccc(C(C)(C)NC(=O)Nc2ncccn2)c1	none
Cc1cc(C)c(C#N)c(Oc2ccc(O)cc2)n1	none
COc1cc(NC(=O)c2ccc(C)cc2)c(OC)cc1NC(=O)CN1CCCCC1	Lmaj promast 62.3
O=C(CCn1c(=O)sc2ccccc21)Nc1nc2ccccc2s1	none
COc1ccc(-c2[nH]c(-c3ccc(F)cc3)nc2SCC(=O)NC2CCCC2)cc1	Lmaj promast 77
Cc1cc(C)cc(OCC(=O)OCC(=O)c2ccc3c(c2)NC(=O)CO3)c1	WT yeast gro inh 70.4
COCCN(C(=S)Nc1cccc(C)c1)C(C)c1cccnc1 (centres undefined)	Lmaj promast 64
Cc1ccc(Nc2c3c(nc4ncnn24)CC(C)CC3)cc1 (centres undefined)	none
O=C(CSc1nc2ccccc2[nH]1)c1ccc(Cl)s1	Lmaj promast 80
CCc1ccccc1N1CCN(S(=O)(=O)c2ccc(F)c(C)c2)CC1	CHOP inhibitor 74
Cn1ccnc1C(=O)c1ccc(S(=O)(=O)N2CCCC2)cc1	none
COc1ccc(NC(=O)Cn2cnc3c(cnn3-c3ccc(C)c(C)c3)c2=O)c(OC)c1	CHOP inhibitor 82
C#CCOCCOCCOCCNc1nc(N2CCN(C(=O)[C@H](CCCCN)n3cc(C(N)COC(=O)C(F)(F)F)nn3)CC2)nc(N2CCN(C(=O)[C@H](CCCCN)n3cc(C(N)CC(C)C)nn3)CC2)n1 (some centres undefined)	none (no result: Lmaj promast, Arbovirus inh, WT yeast gro inh)
O=S(=O)(N/N=C\c1cn(-c2ccccc2)nc1-c1ccccc1)c1ccccc1	CHOP inhibitor 96
CCOc1ccccc1-c1nc(-c2cc3ccc(C)cc3[nH]c2=O)no1	Lmaj promast 69, CHOP inhibitor 72
CCCn1c(O)c(N=NC(=O)c2cccnc2)c2cc(Br)ccc21	none (no result: Lmaj promast, Arbovirus inh, WT yeast gro inh)
CCOC(=O)c1cnc2sc3c(n2c1=O)CCCC3	Lmaj promast 100
COc1ccc2c(c1)c(=O)oc1cc3occ(C(C)(C)C)c3cc12	CHOP inhibitor 87
Cc1cccc(N2CCN(C(=O)c3cc(C)oc3C)CC2C)c1 (centres undefined)	Lmaj promast 56
O=C(CCSc1ccc(Cl)cc1)c1cccs1	Lmaj promast 70
CCOC(=O)CC(=O)CSc1n[nH]c(=O)[nH]c1=O	none (no result: Lmaj promast, Arbovirus inh, WT yeast gro inh)
Cc1cc(C(=O)COC(=O)CC2Sc3ccccc3NC2=O)c(C)n1-c1ccc2c(c1)OCO2 (centres undefined)	Lmaj promast 55
Clc1ccc(C(c2nnnn2C2CCCC2)N2CCN(c3nc4ccccc4s3)CC2)cc1 (centres undefined)	Lmaj promast 97 (no result: CHOP inhibitor, Arbovirus inh, WT yeast gro inh)
CC(C)(C)C1CCC(OC(=O)CN2CCCCC2)CC1 (centres undefined)	none (no result: Lmaj promast, Arbovirus inh, WT yeast gro inh)
CN1CCN(c2nc(N3CCN(CCO)CC3)nc3ccccc23)CC1	Lmaj promast 100
O=C(N/N=C/c1ccc(N2CCCCC2)o1)c1ccccc1[N+](=O)[O-]	none
Cc1ccn2c(C(=O)N/N=C\c3ccc4c(c3)OCO4)c(C)nc2c1	Lmaj promast 85
CCOC(=O)C1(Cc2ccc(Cl)cc2)CCN(C(=O)c2cnc(C)cn2)CC1	none (no result: Lmaj promast, Arbovirus inh, WT yeast gro inh)
CC(C)(C)C(=O)/C=c1\[nH]c(=O)/c(=C\c2ccc(C#N)cc2)s1	Lmaj promast 60
CCCCCNc1nc2sc3c(c2c(=O)n1-c1cccc(Cl)c1)CCN(C)C3	none (no result: Lmaj promast, Arbovirus inh, WT yeast gro inh)
O=C(CSc1nccc(=O)[nH]1)Nc1ccc(F)c([N+](=O)[O-])c1	Lmaj promast 51
CC(/C=N/NC(=O)c1cc(-c2cccn2C)n[nH]1)=C\c1ccccc1	none (no result: Lmaj promast, Arbovirus inh, WT yeast gro inh)
COC(=O)c1ccc(Oc2nc(SC)nc(N(C)C)n2)cc1	none (no result: Lmaj promast, Arbovirus inh, WT yeast gro inh)
CSc1nsc(SCc2ccc(F)cc2)n1	none
Cc1ccc(C)c(N2CCN(C(=O)CCCN3C(=S)NC(C)(C)CC3C)CC2)c1 (centres undefined)	none
c1ccc(-c2nnc(OCC3CCCO3)c3ccccc23)cc1 (centres undefined)	none
O=C1c2ccc3c4c(ccc(c24)C(=O)N1CCCCO)C(=O)N(CCCCO)C3=O	Lmaj promast 100
C=C(C)C1CC=C(C)/C(=N/NC(=O)COc2ccc(Cl)cc2)C1 (centres undefined)	CHOP inhibitor 86
Cc1cc2cc(C#N)c(N3CCN(S(C)(=O)=O)CC3)nc2cc1C	none
O=C1CN(c2nc(-c3cccs3)nc3sc4c(c23)CCCC4)CCN1	Lmaj promast 76
CCOc1ccc(-c2nc(S(=O)(=O)c3ccccc3)c(NCc3cccnc3)o2)cc1	Lmaj promast 83
COc1ccc(OCCCn2cc(/C=C3/C(=N)N4C=C(C)SC4=NC3=O)c3ccccc32)cc1	Lmaj promast 86.7
COC(=O)C(C(=O)OC)C(C[N+](=O)[O-])c1ccc(O)c(OC)c1 (centres undefined)	none
CCNc1nc(C(=O)O)nc(N2CCOCC2)n1	none
CC1CCCC(NC(=S)NC(=O)c2cncc(Br)c2)C1C (centres undefined)	WT yeast gro inh 62
CC1CN(C(=O)c2cccc(COc3ccc(Br)cc3)c2)CC(C)O1 (centres undefined)	none
CC(NC(=O)CN(C)Cc1cccs1)c1ccccc1 (centres undefined)	none
O=C(Nc1ccc(Br)cc1)c1ccc(Br)c(S(=O)(=O)Nc2cccnc2)c1	Lmaj promast 73
CN(C(=O)/C=C/c1ccc([N+](=O)[O-])s1)c1ccccc1	Lmaj promast 97.8
COc1cccc(-n2cnc3c(sc4nc(N5CCOCC5)c5c(c43)CCCC5)c2=O)c1	none
